Test results taken from PubChem BioAssay AID1441 (NMMLSC, 2008).
The campaign covered roughly 220,000 compounds. About 830 (0.38%) were called active. How the calls were made is not given here. The full list was thinned out, with actives kept by preference.

Each molecule was assayed against Regulator of G-protein signaling 16 (Homo sapiens) + Guanine nucleotide-binding protein G(o) subunit alpha (Homo sapiens) (UniProt O15492+P09471) (assay: RGS16-Galphao interaction inhibitors and enhancers – biochemical, human proteins, multiplexed bead flow cytometry, primary screen (AID 1441;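 further: Galphao activated by GDP with aluminum fluoride before binding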)). Conditions: bead-based flow cytometry RGS16-Galphao binding, fluorescence; at 10 µM; actives lie on both sides.
Sequence of Regulator of G-protein signaling 16 (Homo sapiens) + Guanine nucleotide-binding protein G(o) subunit alpha (Homo sapiens) (O15492 whole entry, looked up): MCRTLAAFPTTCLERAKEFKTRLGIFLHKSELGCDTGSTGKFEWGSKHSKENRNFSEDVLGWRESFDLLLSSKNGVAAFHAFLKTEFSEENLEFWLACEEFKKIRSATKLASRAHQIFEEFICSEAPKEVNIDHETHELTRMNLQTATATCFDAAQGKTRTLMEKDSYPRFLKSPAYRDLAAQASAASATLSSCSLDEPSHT
Sequence of Regulator of G-protein signaling 16 (Homo sapiens) + Guanine nucleotide-binding protein G(o) subunit alpha (Homo sapiens) (P09471 whole entry, looked up): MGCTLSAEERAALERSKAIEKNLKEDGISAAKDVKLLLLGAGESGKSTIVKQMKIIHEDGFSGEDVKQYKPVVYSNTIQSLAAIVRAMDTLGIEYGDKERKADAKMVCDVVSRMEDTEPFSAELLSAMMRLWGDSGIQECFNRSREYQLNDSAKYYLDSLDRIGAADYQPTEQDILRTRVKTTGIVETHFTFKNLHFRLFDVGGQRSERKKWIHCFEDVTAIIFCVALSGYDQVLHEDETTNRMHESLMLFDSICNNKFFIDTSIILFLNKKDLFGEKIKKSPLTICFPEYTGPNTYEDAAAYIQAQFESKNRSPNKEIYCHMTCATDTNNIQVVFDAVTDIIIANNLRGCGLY
COc1cc2[nH]c(=S)n(Cc3ccc(F)cc3)c(=O)c2cc1OC was tested, and the binding response (% of control) was 76.9% (inactive). O=C(OCc1ccc(Br)cc1)c1cccc(-c2nnc(-c3ccccc3)o2)c1 was tested, and the binding response (% of control) was 102% (inactive). With O=C(NCCCn1ccnc1)C(=O)NCC1OCCN1S(=O)(=O)c1cc(F)ccc1F (stereo not drawn) the binding response (% of control) was 105% (inactive). Cc1ccc(SCCC(=O)OCC(=O)Nc2ncc(Cl)cc2Cl)cc1 was tested, and the binding response (% of control) was 106% (inactive). With C/C(=N\OCC(=O)Nc1ccc(Br)cc1)c1cccs1 the binding response (% of control) was 99.8% (inactive). COc1ccc(NS(=O)(=O)c2ccc(NC(=S)NC(=O)CC(C)C)cc2)cc1 was tested, and the binding response (% of control) was 98.4% (inactive). With NC(=O)Cc1ccc2sc(-c3ccccc3)nc2c1 the binding response (% of control) was 23.6% (active). For Cn1c(=O)c2c(nc(SCC(=O)Nc3ccccc3N3CCCCC3)n2C)n(C)c1=O, the binding response (% of control) was 117% (inactive). In the case of Cc1ccc(C)c(NC(=O)C(OC(=O)c2ccc(C)s2)c2ccccc2)c1 (stereo not drawn), the binding response (% of control) is reported as 112% (inactive). CN(C)CCOc1cccc(Br)c1 was tested, and the binding response (% of control) was 103% (inactive). For O=C(COC(=O)/C=C/c1ccc2c(c1)OCO2)NC1CCS(=O)(=O)C1 (stereo not drawn), the binding response (% of control) was 98.5% (inactive). In the case of COP1(=O)C[C@@H](O)[C@@H](O)[C@@H](COCc2ccccc2)O1 (stereo partly drawn), the binding response (% of control) is reported as 103% (inactive). In the case of C/C(=N/N1CCN(Cc2cccc3ccccc23)CC1)c1cccnc1, the binding response (% of control) is reported as 104% (inactive). With CCCC[C@@H]1CN=C(N)N1CCc1cc(C(F)(F)F)cc(C(F)(F)F)c1 the binding response (% of control) was 100% (inactive). In the case of CN1CCN(c2ccc(CNS(=O)(=O)c3cccc(F)c3)cc2)CC1, the binding response (% of control) is reported as 104% (inactive). With COc1ccc(-n2c(SCC(=O)OC(C)C)nnc2-c2ccccn2)cc1 the binding response (% of control) was 242% [activator] (active). For COc1ccc2c(c1)C(=C(C#N)C#N)C(=O)N2CCc1ccccc1, the binding response (% of control) was 113% (inactive). CC(C)n1c(=O)[nH]c2cc(C(=O)Nc3ccccc3)ccc21 was tested, and the binding response (% of control) was 107% (inactive). For Cc1ccc(N2C(=O)C(Cc3ccccc3)NC2=S)cc1 (stereo not drawn), the binding response (% of control) was 102% (inactive). COc1ccccc1-n1cn[nH]c1=S was tested, and the binding response (% of control) was 102% (inactive). COc1cccc(C(=O)NNC(=O)c2ccccc2Br)c1 was tested, and the binding response (% of control) was 105% (inactive). In the case of COC(=O)c1ccccc1NC(=S)NC(=O)c1ccccc1F, the binding response (% of control) is reported as 101% (inactive). In the case of COc1ccc(CNC(=O)C2CCC(CNc3c(N4CCOCC4)c(=O)c3=O)CC2)cc1 (stereo not drawn), the binding response (% of control) is reported as 104% (inactive). Cc1cccc(CN2CCN(Cc3cnn(-c4ccccc4F)c3)CC2CCO)n1 (stereo not drawn) was tested, and the binding response (% of control) was 101% (inactive). COc1cccc(C2Nc3cccc4cccc(c34)N2)c1 was tested, and the binding response (% of control) was 106% (inactive). With CCN(CC)c1ccc(/C=N/NC(=O)c2cnccn2)c(O)c1 the binding response (% of control) was 94.6% (inactive). In the case of C/C(=N\NC(=O)c1cccnc1)c1ccc(-c2ccccc2)cc1, the binding response (% of control) is reported as 95.2% (inactive). In the case of COC(=O)c1ccc(/C=N\n2c(C)nnc2C)cc1, the binding response (% of control) is reported as 82.2% (inactive). CCCC(=O)n1nc(-c2ccccc2)nc1N was tested, and the binding response (% of control) was 14.9% (active). CC1(C)C=C2[C@H]3CC[C@@H]4[C@@]5(C)CCC(=O)C(C)(C)[C@@H]5CC[C@@]4(C)[C@]3(C)CC[C@@]2(C(=O)O)CC1 was tested, and the binding response (% of control) was 267% [activator] (active). For S=c1[nH]nc(-c2cccs2)n1/N=C/c1cn(-c2ccccc2)nc1-c1ccc(Cl)cc1, the binding response (% of control) was 98.8% (inactive). For Cc1cc(C(=O)N/N=C/c2cc([N+](=O)[O-])cc(C)c2O)n[nH]1, the binding response (% of control) was 78.3% (inactive). In the case of CN(C(=O)COC(=O)c1cc(-c2ccco2)nc2ccccc12)C1CCS(=O)(=O)C1 (stereo not drawn), the binding response (% of control) is reported as 89.7% (inactive). For CCC(=O)Nc1c(S(=O)(=O)c2ccccc2)c2nc3ccccc3nc2n1Cc1ccccc1, the binding response (% of control) was 13.9% (active). COc1ccccc1-n1c(=S)[nH]c2c(sc(=S)n2-c2ccc(C)cc2C)c1=O was tested, and the binding response (% of control) was 94.4% (inactive). With O=C(NCCc1ccccc1)/C(=C\c1ccc([N+](=O)[O-])cc1)NC(=O)c1ccccc1 the binding response (% of control) was 101% (inactive). In the case of CC(=O)c1ccc(NC(=S)NC(=O)CC(C)C)cc1, the binding response (% of control) is reported as 21.8% (active). For COc1ccc(OC)c(-n2c(-c3ccn[nH]3)n[nH]c2=S)c1, the binding response (% of control) was 102% (inactive). CCOc1ccccc1NC(=O)c1cc(S(=O)(=O)N2CCC3(CC2)OCCO3)ccc1F was tested, and the binding response (% of control) was 4.15% (active). For CCN(CC)S(=O)(=O)c1cccc(-c2n[nH]c(=S)n2/N=C/c2ccc(C(=O)OC)cc2)c1, the binding response (% of control) was 334% [activator] (active). Cc1ccc(N2C(=O)C3CC3C2=O)cc1 (stereo not drawn) was tested, and the binding response (% of control) was 101% (inactive). With Cn1c(CCCOc2ccc(Cl)cc2Cl)n[nH]c1=S the binding response (% of control) was 101% (inactive). In the case of Cc1ccc(S(=O)(=O)CC(=O)Nc2c(C)n(C)n(-c3ccccc3)c2=O)cc1, the binding response (% of control) is reported as 98% (inactive). With COc1ccc(Cl)cc1C(=O)NNC(=O)c1nc2nc(C)cc(C)n2n1 the binding response (% of control) was 95.3% (inactive). In the case of COc1ccccc1-n1c(-c2cc(-c3ccco3)[nH]n2)n[nH]c1=S, the binding response (% of control) is reported as -1.14% (active). With COc1ccc(-c2ccc(CNCCCN3CCOCC3)o2)cc1Cl the binding response (% of control) was 98.4% (inactive). In the case of C/C=C/c1ccc(OCCCCN2CCC(C)CC2)c(OC)c1, the binding response (% of control) is reported as 95% (inactive). With Cc1ccc(C(=O)N/C(=C/c2cccnc2)C(=O)O)cc1 the binding response (% of control) was 100% (inactive). For COc1cccc(C(=O)NCCSc2ccc(Br)cc2)c1, the binding response (% of control) was 11.1% (active). With COc1ccccc1C(=O)n1nc(-c2ccccc2)nc1N the binding response (% of control) was 102% (inactive). In the case of Nc1ccccc1C(=O)NC1CCCCNC1=O (stereo not drawn), the binding response (% of control) is reported as 95.3% (inactive). For Cc1cs/c(=N\N=C\c2ccc(O)cc2)n1Cc1ccco1, the binding response (% of control) was 104% (inactive). COc1ccc(CC(=O)n2nc(-c3cccnc3)nc2N)cc1 was tested, and the binding response (% of control) was 93.8% (inactive). With Cc1c(C(=O)Nc2ccccc2Cl)oc2ccc(S(=O)(=O)N3CCC4(CC3)OCCO4)cc12 the binding response (% of control) was 107% (inactive). In the case of O=C(Cc1cccs1)Nc1cccc(-c2nc3ccccc3[nH]2)c1, the binding response (% of control) is reported as 97.3% (inactive). O=C1C2C3C=CC(C3)C2C(=O)N1c1ccc(S(=O)(=O)Nc2nccs2)cc1 (stereo not drawn) was tested, and the binding response (% of control) was 93.2% (inactive). O=C(Cn1ncc(N2CCCC2)c(Br)c1=O)c1ccc(Cl)cc1 was tested, and the binding response (% of control) was 103% (inactive). With C=CCNC(=O)/C(=C\c1cccc([N+](=O)[O-])c1)NC(=O)c1ccccc1 the binding response (% of control) was 98% (inactive). With O=C(NNC(=S)NC1CCCCC1)c1ccccc1Cl the binding response (% of control) was 99.1% (inactive). In the case of NC(=O)c1nnsc1-c1ccc(-c2snnc2C(N)=O)cc1, the binding response (% of control) is reported as 103% (inactive). For C/C(=N\NS(=O)(=O)c1ccc(Br)cc1)c1cccs1, the binding response (% of control) was -881% (active). For Cc1cccc(NC(=O)c2nc[nH]c2C(=O)NCC(=O)OCc2ccccc2)c1, the binding response (% of control) was 110% (inactive). CCOc1ccccc1NC(=O)CCN1CCN(S(=O)(=O)c2ccc(OC)cc2)CC1 was tested, and the binding response (% of control) was 102% (inactive). With O=C(NCc1ccccc1)c1ccc(S(=O)(=O)Nc2cccc(C(F)(F)F)c2)cc1 the binding response (% of control) was 80.9% (inactive). In the case of CN(C)CCNC(=O)/C(=C/c1cccc([N+](=O)[O-])c1)NC(=O)c1ccccc1, the binding response (% of control) is reported as 219% [activator] (active). Cn1nc(C(C)(C)C)c([N+](=O)[O-])c1C(N)=O was tested, and the binding response (% of control) was 98.6% (inactive). For CC(C)(C)NC(=O)c1cccc(NC(=O)Cc2ccc(Br)cc2)c1, the binding response (% of control) was -3.28% (active). With COc1ccc(-c2nn(-c3ccccc3)cc2C(=O)Nc2nccs2)cc1OC the binding response (% of control) was 24.6% (active). With O=C1CCC(=O)N(O)CCCCCNC(=O)CCC(=O)N(O)CCCCCNC(=O)CCC(=O)N(O)CCCCCN1 the binding response (% of control) was 40.8% (inactive). For Cc1ccc(-n2c(Cc3cccs3)nnc2SCC(=O)OC(C)C)cc1, the binding response (% of control) was 103% (inactive). O=c1c(-c2ccc(Cl)cc2)[n+]([O-])c2ccccc2n1OCc1nc2ccccc2[nH]1 was tested, and the binding response (% of control) was 108% (inactive). For N/C(=N\OC(=O)CCc1ccccc1)c1cccnc1, the binding response (% of control) was 105% (inactive). With COc1ccc(-c2nn(-c3ccccc3)cc2/C=N/Nc2ccccn2)cc1OC the binding response (% of control) was 112% (inactive). In the case of Cc1ccc(-n2c(SCC(=O)Nc3ccc4c(c3)OCO4)nnc2-c2ccccn2)cc1, the binding response (% of control) is reported as 96.8% (inactive). NC(=S)Nc1c(Cl)cccc1Cl was tested, and the binding response (% of control) was 98.9% (inactive). With COc1ccccc1C1CCN(C(=S)Nc2ccc(Br)cc2)CC1 the binding response (% of control) was 98% (inactive). In the case of O=C(NCCc1c[nH]c2ccc(Cl)cc12)c1ccc([N+](=O)[O-])cc1, the binding response (% of control) is reported as 112% (inactive). With O=[N+]([O-])C(=c1ccc2c(c1)N1C3=C(CCCC3)CC3CCCCC31N=2)[N+](=O)[O-] (stereo not drawn) the binding response (% of control) was 20.9% (active). O=c1[nH]c2ccccc2s1 was tested, and the binding response (% of control) was 23% (active). With Cc1ccsc1C1C(C#N)=C(N)OC2=C1C(=O)CC(C)(C)C2 (stereo not drawn) the binding response (% of control) was 118% (inactive). For COc1ccc2[nH]c(C(=O)Nc3ccccc3Cl)cc2c1, the binding response (% of control) was 97.5% (inactive). With O=C(Nc1cccc(-c2nc3ccccc3[nH]2)c1)c1ccc(C(=O)Nc2cccc(-c3nc4ccccc4[nH]3)c2)cc1 the binding response (% of control) was 219% [activator] (active). In the case of COc1ccc(OC)c(/C=N/NC(=O)CSc2nnc(C)n2-c2ccccc2)c1, the binding response (% of control) is reported as 97.7% (inactive). For O=S(=O)(c1ccccc1)N1CN(Cc2ccc(F)cc2)c2nc3ccccc3nc21, the binding response (% of control) was 100% (inactive). In the case of COC(c1ccccc1)c1nnc(CCC(=O)N2CCN(CCOc3ccccc3)CC2)o1 (stereo not drawn), the binding response (% of control) is reported as 101% (inactive). In the case of COC(=O)C1=C(Nc2ccc(C)cc2)C=C(C)C(C(=O)OC)C1c1ccc(F)cc1 (stereo not drawn), the binding response (% of control) is reported as 109% (inactive). CC(=O)Nc1cccc(-c2nc3ccccc3s2)c1C was tested, and the binding response (% of control) was 108% (inactive). In the case of COc1ccc(-c2nn(-c3ccccc3)cc2C(=O)Nc2nc(CC(C)=O)ns2)cc1, the binding response (% of control) is reported as 95.8% (inactive). O=C(COc1ccc(Cl)cc1)N1CCN(c2cccc(C(F)(F)F)c2)CC1 was tested, and the binding response (% of control) was 107% (inactive). With Nc1ccc(C(=O)OCC(=O)NC2CCCc3ccccc32)cc1[N+](=O)[O-] (stereo not drawn) the binding response (% of control) was 98.8% (inactive). For C=CCn1c(Cn2nnc3ccccc32)nnc1SCC(=O)N/N=C/c1cc(Br)cc(OC)c1O, the binding response (% of control) was -35.2% (active). CCC(C)(C)NC(=O)C(c1cccc(OC)c1OC)N(CC(C)C)C(=O)CCC(=O)Nc1cc(C)on1 (stereo not drawn) was tested, and the binding response (% of control) was 105% (inactive). In the case of CCOC(=O)CSc1nc2c(c(=O)n(C)c(=O)n2C)n1Cc1ccccc1F, the binding response (% of control) is reported as 102% (inactive).
